Test [1] in a line: resazurin metabolic signal in HepG2 cells – cell-based, resazurin fluorescence, 24 h, PK04 Diversity Set, profiling panel (AID 1172). The settings on record: HepG2 viability, higher = more signal. Background: Alamar Blue is a resazurin reagent that responds to reducing activity.
Test [2] can be described thus: budding yeast growth changes without added modifier – OD600, strain BY4716, 24 h, basal condition, primary screen (AID 1173). The settings on record: S. cerevisiae BY4716 growth, OD600, 24 h; higher = more signal, called active from +8 up or from −8 down.
The nature of test [3]: viability profiling in MM1S myeloma cells – cell-based, resazurin fluorescence, basal, 24 h, PK04 Diversity Set, profiling panel (AID 1174).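 Further: MM1S multiple myeloma cell line.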 The note with it: higher = more signal, called active from +8 up or from −8 down.
For test [4], the target named is Dihydroorotate dehydrogenase (quinone), mitochondrial (Plasmodium falciparum (isolate 3D7)) (UniProt Q08210). Briefly: inhibition of P. falciparum DHODH – biochemical, C-terminal His tag, absorbance 600 nm, primary screen (AID 1175).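 Further: recombinant parasite enzyme with a five histidine tag at its C terminus.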 The note with it: PfDHODH enzyme, DCIP absorbance 600 nm; higher = more signal, called active from +8 up or from −8 down.
Dihydroorotate dehydrogenase (quinone), mitochondrial (Plasmodium falciparum (isolate 3D7)), sequence (Q08210 whole entry, looked up): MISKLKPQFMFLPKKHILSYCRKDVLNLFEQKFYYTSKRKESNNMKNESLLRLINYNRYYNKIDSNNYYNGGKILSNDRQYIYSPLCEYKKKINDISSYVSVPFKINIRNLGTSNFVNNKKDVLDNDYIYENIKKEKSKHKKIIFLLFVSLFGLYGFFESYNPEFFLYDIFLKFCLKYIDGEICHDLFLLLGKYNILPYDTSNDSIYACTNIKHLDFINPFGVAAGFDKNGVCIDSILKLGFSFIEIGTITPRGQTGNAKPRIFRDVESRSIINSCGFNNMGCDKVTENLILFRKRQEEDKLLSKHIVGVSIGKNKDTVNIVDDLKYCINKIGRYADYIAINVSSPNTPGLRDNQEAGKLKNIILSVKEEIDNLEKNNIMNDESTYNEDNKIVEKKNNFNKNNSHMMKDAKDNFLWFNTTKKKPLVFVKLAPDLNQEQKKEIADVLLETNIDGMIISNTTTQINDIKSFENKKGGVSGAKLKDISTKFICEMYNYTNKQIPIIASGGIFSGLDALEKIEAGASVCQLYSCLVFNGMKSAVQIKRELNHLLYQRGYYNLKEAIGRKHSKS
The nature of test [5]: inhibition of PAO1 biofilm formation – strain PAO1, LB-PBS medium, absorbance 600 nm, primary screen (AID 1176). The note with it: P. aeruginosa PAO1 growth/biofilm, A600, 12 h; higher = more signal.
Test [6] in a line: growth modulation of vineyard yeast isolate – strain RM11-1a, OD600, basal, 24 h, primary screen (AID 1177).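 Further: cultures grown under basal conditions with no added stressor.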 The settings on record: S. cerevisiae RM11-1a growth, OD600, 24 h; higher = more signal, called active from +8 up or from −8 down.
The nature of test [7]: growth of efflux-deficient E. coli DRC39 – strain DRC39, OD650, 24 h, E. coli filamentation inducers, primary screen (AID 1178).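 Further: growth measured as culture turbidity by optical density at 650 nm.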 The note with it: E. coli DRC39 acrAB, higher = more signal, called active from +8 up or from −8 down.
Test [8] can be described thus: growth of efflux-deficient E. coli DRC39 – strain DRC39, OD650, 48 h, E. coli filamentation inducers, primary screen (AID 1179).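 Further: screen aims at cell division blockers that make cells filament.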 The settings on record: E. coli DRC39 delta-acrAB growth, higher = more signal, called active from +8 up or from −8 down.
Test [9] is described as follows: viability profiling in RPMI8226 myeloma cells – cell-based, resazurin fluorescence, basal, 24 h, PK04 Diversity Set, profiling panel (AID 1180).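 Further: RPMI8826 multiple myeloma cell line at 5000 cells per well.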 The note with it: higher = more signal.
The target of test [10] is E3 ubiquitin-protein ligase XIAP (Homo sapiens) (UniProt P98170). Briefly: small molecules binding XIAP protein – biophysical, small-molecule microarray, fluorescence 635 nm, primary screen (AID 1181).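 Further: score merges 667 nm emission and signal to noise over triplicate slides.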 The note with it: higher = more signal.
E3 ubiquitin-protein ligase XIAP (Homo sapiens), sequence (P98170 whole entry, looked up, the tested form may be a part): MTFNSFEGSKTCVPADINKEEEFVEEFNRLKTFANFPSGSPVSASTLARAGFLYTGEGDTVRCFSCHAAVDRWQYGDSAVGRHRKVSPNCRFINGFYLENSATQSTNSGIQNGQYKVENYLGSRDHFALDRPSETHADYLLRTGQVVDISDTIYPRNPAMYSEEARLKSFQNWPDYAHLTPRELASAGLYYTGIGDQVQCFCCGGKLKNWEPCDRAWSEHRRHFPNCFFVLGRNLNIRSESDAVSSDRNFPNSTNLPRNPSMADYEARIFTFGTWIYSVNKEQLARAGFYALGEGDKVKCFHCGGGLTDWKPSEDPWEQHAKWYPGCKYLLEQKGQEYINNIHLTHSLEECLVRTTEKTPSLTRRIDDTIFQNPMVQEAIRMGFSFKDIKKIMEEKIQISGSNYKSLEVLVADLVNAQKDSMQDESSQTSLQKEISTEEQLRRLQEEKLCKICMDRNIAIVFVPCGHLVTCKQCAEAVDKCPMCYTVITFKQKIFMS
Test [11] deals with XIP peptide (Xip251-270) binding. Briefly: XIP fragment 251-270 binding compounds – biochemical, small-molecule microarray, fluorescence 635/667 nm, 0.1 µg/mL protein, primary screen (AID 1182). The settings on record: fluorescent protein binding, 635 nm, higher = more signal, called active from +8 up or from −8 down.
The subject of a further test is XIP peptide (Xip251-270). Briefly: compounds binding XIP fragment 251-270 – biochemical, small-molecule microarray, fluorescence 635/667 nm, 0.5 µg/mL protein, primary screen (AID 1183). The note with it: fluorescence 635 nm, higher = more signal.
The nature of test [12]: blood-stage malaria parasite viability loss – strain 3D7, DAPI fluorescence, 100 nL, primary screen (AID 1184).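 Further: parasites grown inside human red blood cells in medium with human serum.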 The settings on record: P. falciparum 3D7 growth, 3 d, higher = more signal.
Test [13] concerns the target Homeobox protein Hox-A13 (Mus musculus) (UniProt Q62424). Briefly: disruptors of Hoxa13 oligonucleotide interaction – biochemical, fluorescence polarization, labeled oligonucleotide, primary screen (AID 1185). The settings on record: Hoxa13:DNA binding, 15 min, higher = more signal, called active from +8 up or from −8 down.
Test [14] is described as follows: blockers of DNA damage checkpoint Chk1 activation – imaging, HeLa, hydroxyurea, phospho-Chk1 antibody, percent positive cells, primary screen (AID 1186). The settings on record: hydroxyurea-induced phospho-Chk1 immunofluorescence imaging, higher = more signal.
Test [15] is described as follows: blockers of DNA damage checkpoint Chk1 activation – imaging, HeLa, hydroxyurea, phospho-Chk1 nuclear intensity, primary screen (AID 1187). The note with it: hydroxyurea-induced phospho-Chk1 immunofluorescence imaging, higher = more signal.

Among the data in PubChem BioAssay are z-score and composite z-score values, retold here.

Activity calls are given as the source filed them. Unless noted, how the calls were made is not given here.

Homeobox protein Hox-A13 (Mus musculus), sequence (Q62424 whole entry, looked up): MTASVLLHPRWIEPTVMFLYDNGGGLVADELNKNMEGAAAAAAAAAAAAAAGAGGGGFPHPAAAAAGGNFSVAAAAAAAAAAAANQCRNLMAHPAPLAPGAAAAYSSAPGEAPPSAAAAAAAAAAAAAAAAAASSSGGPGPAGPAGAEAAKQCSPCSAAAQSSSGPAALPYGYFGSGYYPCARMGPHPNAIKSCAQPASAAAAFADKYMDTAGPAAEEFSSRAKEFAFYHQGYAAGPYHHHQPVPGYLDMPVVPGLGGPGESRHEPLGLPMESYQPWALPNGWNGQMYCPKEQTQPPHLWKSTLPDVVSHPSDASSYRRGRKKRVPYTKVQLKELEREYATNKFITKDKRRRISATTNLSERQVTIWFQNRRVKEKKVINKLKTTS

On to `CC(C)[Si]1(C(C)C)OCc2cc(-c3ccc(-c4ccc(Cl)c(Cl)c4)o3)nc(-c3ccccc3)c21`, for which the z-score is 0.374 in [1]; -0.981 (inactive) in [2]; 0.797 (inactive) in [3]; 0.374 (inactive) in test [5]; -0.219 (inactive) in [6]; -0.28 (inactive) in test [7]. Further, the z-score in test [8] is -0.725 (inactive); in test [9], 0.311; in test [12], 0.138; in test [13] it was -2.02 (inactive); in test [14], -0.611 (inactive); in [15] it was -0.577 (inactive). The composite z-score was 0.107 (inactive) in test [4], -0.031 in [10], -0.325 (inactive) in test [11] and 0.716 in the test on XIP peptide (Xip251-270).
As to `COc1ccc(C(=O)Nc2ccc(CN3C(=O)[C@]4(O[C@H](CC(=O)N5Cc6ccccc6C[C@H]5CO)[C@@H]([Si](C)(C)c5ccc(OC)cc5)[C@@H]4C)c4ccccc43)cc2)cc1`, the z-score was -1.61 in test [1]; 0.496 (inactive) in [2]; -1.13 (inactive) in [3]; 0.0002 (inactive) in test [5]; 2.48 (inactive) in test [6]; -1.14 (inactive) in [7]. Moreover, the z-score was -1.09 (inactive) in test [8]; -0.839 in [9]; -2.31 in test [12]; 0.247 (inactive) in [13]; 0.714 (inactive) in test [14]; 0.329 (inactive) in test [15]. Moreover, the composite z-score in test [4] was -2.72 (inactive); in [10], -0.239; in test [11] it was 1.22 (inactive); with XIP peptide (Xip251-270), 0.775.
With `C=CCC(OC(C)=O)[C@@H]1[C@@H](N(Cc2cccc3ccccc23)C(=O)Cc2ccc(F)cc2)c2cc(OCCCO)ccc2N1C(=O)c1ccc2ccccc2c1` (some centres undefined), the z-score is 0.921 in [1]; 0.274 (inactive) in test [2]; 0.697 (inactive) in test [3]; -0.0057 (inactive) in [5]; 0.036 (inactive) in test [6]; 0.655 (inactive) in test [7]. The z-score was 0.83 (inactive) in test [8]; 0.276 in [9]; -1.85 in test [12]; -1.39 (inactive) in test [13]; -0.457 (inactive) in [14]; -0.395 (inactive) in test [15]. In addition, the composite z-score in [4] is 0.339 (inactive); in test [10], 0.34; in test [11] it was -1.12 (inactive); with XIP peptide (Xip251-270), -0.277.
Take `Cc1ccccc1C(O)C1C=CC2C(=O)NC(=O)C2N1Nc1ccccn1` (centres undefined): the z-score is -1.07 in test [1]; 1.21 (inactive) in test [2]; -0.777 (inactive) in test [3]; 0.543 (inactive) in test [5]; 0.487 (inactive) in [6]; -0.387 (inactive) in test [7]. Also, the z-score in [8] is -0.316 (inactive); in [9], -0.489; in [12] it was -0.461; in test [13], -1.11 (inactive); in test [14], -0.0651 (inactive); in test [15], -0.681 (inactive). The composite z-score was 1.57 (inactive) in test [4], 0.127 in test [10], 0.132 (inactive) in test [11] and 0.11 in the test with XIP peptide (Xip251-270).
Turning to `CCCC=C(CCC)[C@@H](NC(=O)C(C)(C)C)c1ccc(C(=O)OC)cc1`, the z-score in test [1] is 1.35; in test [2], 1.3 (inactive); in test [3] it was -0.0387 (inactive); in test [5], 0.122 (inactive); in [6], 1.17 (inactive); in test [7], -0.187 (inactive). The z-score in test [8] is 0.0571 (inactive); in [9] it was -0.0244; in test [12], -1.47; in [13], -0.168 (inactive); in test [14] it was -0.75 (inactive); in test [15], -0.977 (inactive). Further, the composite z-score in test [4] is 0.0907 (inactive); in test [10] it was -0.34; in test [11], 0.158 (inactive); with XIP peptide (Xip251-270) it was -0.227.
In the case of `COC(=O)[C@@]1(Cc2ccc(F)cc2)[C@H]2c3cc(C(=O)N4CCCC4)n(Cc4ccc(C)c(F)c4F)c3C[C@H]2CN1C(=O)c1ccccc1`, the z-score in test [1] is -1.15; in test [2], 0.289 (inactive); in test [3], -1.42 (inactive); in test [5] it was 1 (inactive); in test [6] it was 0.22 (inactive); in test [7], -0.107 (inactive). The z-score in test [8] was -0.11 (inactive); in test [9], -0.588; in test [12], -1.53; in test [13], -6.02 (inactive); in test [14] it was 0.533 (inactive); in [15], 0.459 (inactive). The composite z-score in test [4] is -1.23 (inactive); in test [10] it was -0.0483; in [11], -0.0082 (inactive); in the test with XIP peptide (Xip251-270) it was -0.953.
As to `CCOC(=O)C1=C[C@@H](C(C)(C)C)N(S(=O)(=O)c2ccc(C)cc2)[C@H]1c1cccc2ccccc12`, the z-score in test [1] was -0.433; in [2], 3.26 (inactive); in [3], -0.835 (inactive); in [5], 0.312 (inactive); in [6] it was 3.01 (inactive); in test [7], -0.624 (inactive). Moreover, the z-score is -0.511 (inactive) in test [8]; -2.66 in test [9]; -1.93 in [12]; 0.961 (inactive) in test [13]; 0.721 (inactive) in test [14]; 0.521 (inactive) in [15]. In addition, the composite z-score in test [4] was 0.716 (inactive); in test [10], 0.307; in test [11] it was -0.247 (inactive); in the test on XIP peptide (Xip251-270), 0.236.
On to `O=C1OCCC/C=C\[C@H]2OC34C=CCN(c5ccc6ccccc6c5)C(=O)[C@H]3N(CCO)C(=O)[C@@H]4C12` (some centres undefined), for which the z-score in test [1] was -0.75; in test [2], 0.307 (inactive); in test [3], -0.997 (inactive); in test [5], -0.634 (inactive); in test [6], 0.571 (inactive); in test [7], -0.937 (inactive). Moreover, the z-score in test [8] is -1.04 (inactive); in test [9], -0.15; in test [12] it was -1.05; in test [13], -5.35 (inactive); in [14] it was -0.234 (inactive); in test [15], -0.0994 (inactive). The composite z-score in test [4] was 0.257 (inactive); in test [10], 0.275; in [11], 0.314 (inactive); in the test on XIP peptide (Xip251-270), -1.38.
Regarding `C=C[C@H](C)[C@H](OC(=O)Nc1ccc(SC)cc1)c1ccc(OCCO)cc1`, the z-score in test [1] is -0.551; in test [2] it was -2.49 (inactive); in test [3], -0.547 (inactive); in test [5], 1.15 (inactive); in test [6] it was 0.116 (inactive); in [7], -0.576 (inactive). For the same compound, the z-score in [8] was -0.435 (inactive); in test [9], -0.274; in test [12], -0.563; in test [13], -5.1 (inactive); in test [14], -1.34 (inactive); in test [15], -0.511 (inactive). Further, the composite z-score is -0.985 (inactive) in test [4], 0.133 in test [10], 2.81 (inactive) in test [11] and 0.232 in the test with XIP peptide (Xip251-270).
